Laboratory results as given in the supplement of paper PMC7411054.

Tests used:
Details in all cases: treatment time: 24 h
A549-ACTB-RAB5A [1] = assay: lowest phenotypically active concentration; higher = less potent
In short: (§1)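 Fifteen reporter lines derived from A549, HepG2 and WPMY1 cells by gene editing, carrying BFP for segmentation plus GFP and RFP/FusionRed markers, were exposed to 0.3, 1, 3 or 9 µM for 24 h in four wells each and imaged live. Live-cell features from each well were normalised to solvent control wells. A well set counted as deviating when ≥3 of 4 wells lay beyond the 95th percentile of control Euclidean distances, and as reproducible when the median replicate Pearson correlation exceeded the 95th percentile of non-replicates. Phenotypic activity was assigned only when both criteria were met.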

A549-GM130-SQSTM1 [2] = assay: as above
In short: as §1

A549-TUBA1B-RELA [3] = assay: as above
In short: as §1

HepG2-ACTB-RAB5A [4] = assay: as above
In short: as §1

HepG2-TP53BP1-CLTA [5] = assay: as above
In short: as §1

A549-ACTB-RAB5A [6] = assay: phenotypically active (imaging signature differs from DMSO and reproducible) at any of 0.3-9 uM (binary (1 = active, 0 = inactive)); higher = active
In short: as §1

A549-CANX-COX4 = assay: as above
In short: as §1

A549-GM130-SQSTM1 [7] = assay: as above
In short: as §1

A549-TP53BP1-CLTA = assay: as above
In short: as §1

A549-TUBA1B-RELA [8] = assay: as above
In short: as §1

HepG2-ACTB-RAB5A [9] = assay: as above
In short: as §1

HepG2-CANX-COX4 = assay: as above
In short: as §1

HepG2-GM130-SQSTM1 = assay: as above
In short: as §1

HepG2-TP53BP1-CLTA [10] = assay: as above
In short: as §1

HepG2-TUBA1B-RELA = assay: as above
In short: as §1

WPMY1-ACTB-RAB5A = assay: as above
In short: as §1

WPMY1-CANX-COX4 = assay: as above
In short: as §1

WPMY1-GM130-SQSTM1 = assay: as above
In short: as §1

WPMY1-TP53BP1-CLTA = assay: as above
In short: as §1

WPMY1-TUBA1B-RELA = assay: as above
In short: as §1

O=C(NOCC1CC1)c1ccc(F)c(F)c1Nc1ccc(I)cc1Cl
inactive: phenotypically active (A549-CANX-COX4) 0 | phenotypically active (WPMY1-ACTB-RAB5A) 0 | phenotypically active (WPMY1-CANX-COX4) 0 | phenotypically active (WPMY1-GM130-SQSTM1) 0 | phenotypically active (WPMY1-TP53BP1-CLTA) 0 | phenotypically active (WPMY1-TUBA1B-RELA) 0
active: phenotypically active (A549-ACTB-RAB5A [6]) 1 | phenotypically active (A549-GM130-SQSTM1 [7]) 1 | phenotypically active (A549-TP53BP1-CLTA) 1 | phenotypically active (A549-TUBA1B-RELA [8]) 1 | phenotypically active (HepG2-ACTB-RAB5A [9]) 1 | phenotypically active (HepG2-CANX-COX4) 1 | phenotypically active (HepG2-GM130-SQSTM1) 1 | phenotypically active (HepG2-TP53BP1-CLTA [10]) 1 | phenotypically active (HepG2-TUBA1B-RELA) 1
9 µM: lowest phenotypically active concentration (A549-TUBA1B-RELA [3])
≤ 0.3 µM: lowest phenotypically active concentration (A549-ACTB-RAB5A [1]) | lowest phenotypically active concentration (HepG2-ACTB-RAB5A [4]) | lowest phenotypically active concentration (HepG2-TP53BP1-CLTA [5])
1 µM: lowest phenotypically active concentration (A549-GM130-SQSTM1 [2])

COc1ccccc1OCCNCC(O)COc1cccc2[nH]c3ccccc3c12 (stereo unspecified) [Carvedilol]
9 µM: lowest phenotypically active concentration (A549-ACTB-RAB5A [1]) | lowest phenotypically active concentration (A549-GM130-SQSTM1 [2]) | lowest phenotypically active concentration (A549-TUBA1B-RELA [3]) | lowest phenotypically active concentration (HepG2-ACTB-RAB5A [4]) | lowest phenotypically active concentration (HepG2-TP53BP1-CLTA [5])
active: phenotypically active (A549-ACTB-RAB5A [6]) 1 | phenotypically active (A549-GM130-SQSTM1 [7]) 1 | phenotypically active (A549-TP53BP1-CLTA) 1 | phenotypically active (A549-TUBA1B-RELA [8]) 1 | phenotypically active (HepG2-ACTB-RAB5A [9]) 1 | phenotypically active (HepG2-CANX-COX4) 1 | phenotypically active (HepG2-GM130-SQSTM1) 1 | phenotypically active (HepG2-TP53BP1-CLTA [10]) 1 | phenotypically active (HepG2-TUBA1B-RELA) 1 | phenotypically active (WPMY1-ACTB-RAB5A) 1 | phenotypically active (WPMY1-CANX-COX4) 1 | phenotypically active (WPMY1-GM130-SQSTM1) 1 | phenotypically active (WPMY1-TP53BP1-CLTA) 1 | phenotypically active (WPMY1-TUBA1B-RELA) 1
inactive: phenotypically active (A549-CANX-COX4) 0

CCOP(=O)(OCC)C(=Cc1cc(C(C)(C)C)c(O)c(C(C)(C)C)c1)P(=O)(OCC)OCC
active: phenotypically active (A549-ACTB-RAB5A [6]) 1 | phenotypically active (A549-GM130-SQSTM1 [7]) 1
inactive: phenotypically active (A549-CANX-COX4) 0 | phenotypically active (A549-TP53BP1-CLTA) 0 | phenotypically active (A549-TUBA1B-RELA [8]) 0 | phenotypically active (HepG2-ACTB-RAB5A [9]) 0 | phenotypically active (HepG2-CANX-COX4) 0 | phenotypically active (HepG2-GM130-SQSTM1) 0 | phenotypically active (HepG2-TP53BP1-CLTA [10]) 0 | phenotypically active (HepG2-TUBA1B-RELA) 0 | phenotypically active (WPMY1-ACTB-RAB5A) 0 | phenotypically active (WPMY1-CANX-COX4) 0 | phenotypically active (WPMY1-GM130-SQSTM1) 0 | phenotypically active (WPMY1-TP53BP1-CLTA) 0 | phenotypically active (WPMY1-TUBA1B-RELA) 0
9 µM: lowest phenotypically active concentration (A549-ACTB-RAB5A [1]) | lowest phenotypically active concentration (A549-GM130-SQSTM1 [2])

N#C/C(=C(/N)Sc1ccc(N)cc1)c1ccccc1C(F)(F)F
3 µM: lowest phenotypically active concentration (A549-ACTB-RAB5A [1]) | lowest phenotypically active concentration (A549-GM130-SQSTM1 [2]) | lowest phenotypically active concentration (HepG2-ACTB-RAB5A [4]) | lowest phenotypically active concentration (HepG2-TP53BP1-CLTA [5])
inactive: phenotypically active (A549-CANX-COX4) 0 | phenotypically active (A549-TUBA1B-RELA [8]) 0 | phenotypically active (WPMY1-ACTB-RAB5A) 0 | phenotypically active (WPMY1-CANX-COX4) 0 | phenotypically active (WPMY1-GM130-SQSTM1) 0 | phenotypically active (WPMY1-TUBA1B-RELA) 0
active: phenotypically active (A549-ACTB-RAB5A [6]) 1 | phenotypically active (A549-GM130-SQSTM1 [7]) 1 | phenotypically active (A549-TP53BP1-CLTA) 1 | phenotypically active (HepG2-ACTB-RAB5A [9]) 1 | phenotypically active (HepG2-CANX-COX4) 1 | phenotypically active (HepG2-GM130-SQSTM1) 1 | phenotypically active (HepG2-TP53BP1-CLTA [10]) 1 | phenotypically active (HepG2-TUBA1B-RELA) 1 | phenotypically active (WPMY1-TP53BP1-CLTA) 1

Cn1cc(CCn2cnc(-c3cnn(C)c3)c2-c2ccc(C#N)cc2)cn1
active: phenotypically active (A549-ACTB-RAB5A [6]) 1 | phenotypically active (A549-GM130-SQSTM1 [7]) 1
inactive: phenotypically active (A549-CANX-COX4) 0 | phenotypically active (A549-TP53BP1-CLTA) 0 | phenotypically active (A549-TUBA1B-RELA [8]) 0 | phenotypically active (HepG2-ACTB-RAB5A [9]) 0 | phenotypically active (HepG2-CANX-COX4) 0 | phenotypically active (HepG2-GM130-SQSTM1) 0 | phenotypically active (HepG2-TP53BP1-CLTA [10]) 0 | phenotypically active (HepG2-TUBA1B-RELA) 0 | phenotypically active (WPMY1-ACTB-RAB5A) 0 | phenotypically active (WPMY1-CANX-COX4) 0 | phenotypically active (WPMY1-GM130-SQSTM1) 0 | phenotypically active (WPMY1-TP53BP1-CLTA) 0 | phenotypically active (WPMY1-TUBA1B-RELA) 0
9 µM: lowest phenotypically active concentration (A549-ACTB-RAB5A [1]) | lowest phenotypically active concentration (A549-GM130-SQSTM1 [2])

O=C(O)[C@@H]1[C@H]2C[C@H]3c4[nH]c5ccccc5c4CCN3C[C@@H]2CC[C@@H]1O [Yohimbinic acid monohydrate]
inactive: phenotypically active (A549-CANX-COX4) 0 | phenotypically active (HepG2-ACTB-RAB5A [9]) 0 | phenotypically active (HepG2-CANX-COX4) 0 | phenotypically active (HepG2-GM130-SQSTM1) 0 | phenotypically active (HepG2-TP53BP1-CLTA [10]) 0 | phenotypically active (HepG2-TUBA1B-RELA) 0
9 µM: lowest phenotypically active concentration (A549-ACTB-RAB5A [1]) | lowest phenotypically active concentration (A549-TUBA1B-RELA [3])
3 µM: lowest phenotypically active concentration (A549-GM130-SQSTM1 [2])
active: phenotypically active (A549-ACTB-RAB5A [6]) 1 | phenotypically active (A549-GM130-SQSTM1 [7]) 1 | phenotypically active (A549-TP53BP1-CLTA) 1 | phenotypically active (A549-TUBA1B-RELA [8]) 1 | phenotypically active (WPMY1-ACTB-RAB5A) 1 | phenotypically active (WPMY1-CANX-COX4) 1 | phenotypically active (WPMY1-GM130-SQSTM1) 1 | phenotypically active (WPMY1-TP53BP1-CLTA) 1 | phenotypically active (WPMY1-TUBA1B-RELA) 1
